Assay results reported in PubChem BioAssay AID1159580 (chemical genetic matrix, 2015).
Several values for one entry are separate records, joined by “and”; a condition that tells them apart may be missing. Equal values may be shown once. Screen size: about 5,500 compounds; about 2,000 (36%) were called active. Another 18% or so got no clear call; they are omitted. No stated cut-off is given here; in the data, active means normalized growth mostly below about 0.91 (no sharp cut-off); inconclusive means no clear call, values can overlap the other calls; inactive means mostly above about 0.92. The list shows a part of the results.

Experiment: chemical genetic growth profiling, strain panel (AID 1159580);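 further: tested at 20 µM; growth read once vehicle control cultures reached saturation at 30 °C; 1 = growth at the plate median or of vehicle wells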
Conditions: growth OD

Measured: normalized growth

CC1=C(CC(=O)O)c2cc(F)ccc2/C1=C\c1ccc(S(C)=O)cc1 (stereo unspecified)
inactive: S. cerevisiae deletion strains, locus YJR075W, strain HOC1, stronger effect = lower value 1 | S. cerevisiae deletion strains, locus YKL009W, strain mrt4, stronger effect = lower value 0.993 | S. cerevisiae deletion strains, locus YKL068W, stronger effect = lower value 1.01 | S. cerevisiae deletion strains, locus YKL085W, strain MDH1 (second series), stronger effect = lower value 1.02 | S. cerevisiae deletion strains, locus YKL085W, strain MDH1, stronger effect = lower value 1.02 | S. cerevisiae deletion strains, locus YKL160W, strain elf1, stronger effect = lower value 1 | S. cerevisiae deletion strains, locus YKL190W, strain CNB1, stronger effect = lower value 1.01 | S. cerevisiae deletion strains, locus YKR001C, strain vps1, stronger effect = lower value 0.997 | S. cerevisiae deletion strains, locus YKR026C, strain gcn3, stronger effect = lower value 1.01 | S. cerevisiae deletion strains, locus YKR091W, strain srl3, stronger effect = lower value 1.02 | S. cerevisiae deletion strains, locus YLL001W, strain dnm1, stronger effect = lower value 0.998 | S. cerevisiae deletion strains, locus YLL026W, stronger effect = lower value 1.03 | S. cerevisiae deletion strains, locus YLL041C, strain sdh2, stronger effect = lower value 1.02 | S. cerevisiae deletion strains, locus YLR027C, strain aat2, stronger effect = lower value 1.02 | S. cerevisiae deletion strains, locus YLR039C, strain RIC1, stronger effect = lower value 1.01 | S. cerevisiae deletion strains, locus YLR058C, strain SHM2, stronger effect = lower value 1 | S. cerevisiae deletion strains, locus YLR102C, strain apc9, stronger effect = lower value 1.02 | S. cerevisiae deletion strains, locus YLR113W, strain HOG1, stronger effect = lower value 1 | S. cerevisiae deletion strains, locus YLR221C, strain rsa3, stronger effect = lower value 0.999 | S. cerevisiae deletion strains, locus YLR258W, strain gsy2, stronger effect = lower value 1.01 | S. cerevisiae deletion strains, locus YLR262C, strain YPT6 (second series), stronger effect = lower value 1.02 | S. cerevisiae deletion strains, locus YLR262C, strain YPT6, stronger effect = lower value 0.995 | S. cerevisiae deletion strains, locus YLR268W, strain sec22, stronger effect = lower value 1.06 | S. cerevisiae deletion strains, locus YLR320W, strain mms22, stronger effect = lower value 1 | S. cerevisiae deletion strains, locus YLR330W, strain CHS5, stronger effect = lower value 1.01 | S. cerevisiae deletion strains, locus YLR342W, strain FKS1 (second series), stronger effect = lower value 1.02 | S. cerevisiae deletion strains, locus YLR342W, strain FKS1, stronger effect = lower value 0.99 | S. cerevisiae deletion strains, locus YLR357W, strain rsc2, stronger effect = lower value 1.05 | S. cerevisiae deletion strains, locus YLR370C, strain arc18, stronger effect = lower value 1.03 | S. cerevisiae deletion strains, locus YLR371W, strain rom2, stronger effect = lower value 1.03 | S. cerevisiae deletion strains, locus YLR384C, strain iki3, stronger effect = lower value 1.02 | S. cerevisiae deletion strains, locus YLR418C, strain cdc73, stronger effect = lower value 1.02 | S. cerevisiae deletion strains, locus YML016C, strain PPZ1, stronger effect = lower value 1 | S. cerevisiae deletion strains, locus YML032C, strain rad52, stronger effect = lower value 1.03 | S. cerevisiae deletion strains, locus YML120C, strain ndi1, stronger effect = lower value 1.03 | S. cerevisiae deletion strains, locus YML124C, strain tub3, stronger effect = lower value 1.01 | S. cerevisiae deletion strains, locus YMR058W, strain fet3, stronger effect = lower value 1.03 | S. cerevisiae deletion strains, locus YMR078C, strain ctf18, stronger effect = lower value 1.01 | S. cerevisiae deletion strains, locus YMR125W, strain sto1, stronger effect = lower value 1.02 | S. cerevisiae deletion strains, locus YMR129W, stronger effect = lower value 1.02 | S. cerevisiae deletion strains, locus YMR205C, strain PFK2, stronger effect = lower value 1.03 | S. cerevisiae deletion strains, locus YMR223W, strain ubp8, stronger effect = lower value 0.995 | S. cerevisiae deletion strains, locus YMR231W, strain pep5, stronger effect = lower value 1.02 | S. cerevisiae deletion strains, locus YMR263W, strain SAP30, stronger effect = lower value 1.01 | S. cerevisiae deletion strains, locus YMR307W, strain GAS1, stronger effect = lower value 1 and 1.02 | S. cerevisiae deletion strains, locus YNL067W, strain RPL9B, stronger effect = lower value 1.01 | S. cerevisiae deletion strains, locus YNL071W, strain lat1, stronger effect = lower value 1.02 | S. cerevisiae deletion strains, locus YNL128W, strain TEP1, stronger effect = lower value 1.03 | S. cerevisiae deletion strains, locus YNL153C, strain GIM3, stronger effect = lower value 1.01 and 1.06 | S. cerevisiae deletion strains, locus YNL175C, strain NOP13, stronger effect = lower value 1.02 | S. cerevisiae deletion strains, locus YNL183C, strain NPR1, stronger effect = lower value 0.946 | S. cerevisiae deletion strains, locus YNL197C, strain WHI3, stronger effect = lower value 1.02 | S. cerevisiae deletion strains, locus YNL209W, strain ssb2, stronger effect = lower value 1.02 | S. cerevisiae deletion strains, locus YNL224C, strain SQS1, stronger effect = lower value 1.02 | S. cerevisiae deletion strains, locus YNL233W, strain BNI4, stronger effect = lower value 1.01 | S. cerevisiae deletion strains, locus YNL248C, strain rpa49, stronger effect = lower value 1 | S. cerevisiae deletion strains, locus YNL250W, strain rad50, stronger effect = lower value 1.01 | S. cerevisiae deletion strains, locus YNL271C, strain bni1, stronger effect = lower value 1.01 | S. cerevisiae deletion strains, locus YNL298W, strain CLA4, stronger effect = lower value 0.991 | S. cerevisiae deletion strains, locus YNL307C, strain MCK1, stronger effect = lower value 1.03 | S. cerevisiae deletion strains, locus YNL322C, strain KRE1 (second series), stronger effect = lower value 1.02 | S. cerevisiae deletion strains, locus YNL322C, strain KRE1, stronger effect = lower value 1.01 | S. cerevisiae deletion strains, locus YNR049C, strain mso1, stronger effect = lower value 1.03 | S. cerevisiae deletion strains, locus YNR052C, strain pop2, stronger effect = lower value 1.02 | S. cerevisiae deletion strains, locus YOL006C, strain TOP1, stronger effect = lower value 0.99 | S. cerevisiae deletion strains, locus YOL012C, strain htz1 1.13 | S. cerevisiae deletion strains, locus YOL147C, strain pex11, stronger effect = lower value 1.02 | S. cerevisiae deletion strains, locus YOR001W, strain rrp6, stronger effect = lower value 1.04 | S. cerevisiae deletion strains, locus YOR061W, strain CKA2, stronger effect = lower value 1 | S. cerevisiae deletion strains, locus YOR069W, strain VPS5, stronger effect = lower value 1.01 | S. cerevisiae deletion strains, locus YOR070C, strain gyp1, stronger effect = lower value 1.01 | S. cerevisiae deletion strains, locus YOR080W, strain dia2, stronger effect = lower value 1.04 | S. cerevisiae deletion strains, locus YOR083W, strain WHI5 (second series), stronger effect = lower value 1.03 | S. cerevisiae deletion strains, locus YOR083W, strain WHI5, stronger effect = lower value 0.986 | S. cerevisiae deletion strains, locus YOR106W, strain vam3, stronger effect = lower value 1.01 | S. cerevisiae deletion strains, locus YOR136W, strain idh2, stronger effect = lower value 1.01 | S. cerevisiae deletion strains, locus YOR144C, strain elg1, stronger effect = lower value 1.02 | S. cerevisiae deletion strains, locus YOR184W, strain ser1, stronger effect = lower value 1.01 | S. cerevisiae deletion strains, locus YOR231W, strain MKK1, stronger effect = lower value 0.975 | S. cerevisiae deletion strains, locus YOR265W, strain rbl2, stronger effect = lower value 1.02 | S. cerevisiae deletion strains, locus YOR270C, strain vph1, stronger effect = lower value 1.04 | S. cerevisiae deletion strains, locus YOR290C, strain snf2, stronger effect = lower value 1.02 | S. cerevisiae deletion strains, locus YOR316C, strain cot1, stronger effect = lower value 1.02 | S. cerevisiae deletion strains, locus YPL051W, strain arl3, stronger effect = lower value 0.996 | S. cerevisiae deletion strains, locus YPL055C, strain LGE1, stronger effect = lower value 0.98 | S. cerevisiae deletion strains, locus YPL078C, strain atp4, stronger effect = lower value 1.01 | S. cerevisiae deletion strains, locus YPL106C, strain sse1, stronger effect = lower value 1.03 | S. cerevisiae deletion strains, locus YPL240C, strain hsp82, stronger effect = lower value 1.02 | S. cerevisiae deletion strains, locus YPL241C, strain CIN2, stronger effect = lower value 1.01 | S. cerevisiae deletion strains, locus YPL256C, strain CLN2, stronger effect = lower value 0.994 | S. cerevisiae deletion strains, locus YPR119W, strain clb2, stronger effect = lower value 1.02 | S. cerevisiae deletion strains, locus YPR141C, strain kar3, stronger effect = lower value 1.02 | S. cerevisiae deletion strains, locus YPR163C, strain tif3, stronger effect = lower value 1.02 | S. cerevisiae deletion strains, locus YPR167C, strain met16, stronger effect = lower value 1.02 | S. cerevisiae deletion strains, strain wtn01, stronger effect = lower value 1.03 | S. cerevisiae strains, strain wild type, stronger effect = lower value 1.01
